Data from PubChem BioAssay AID624255 (Broad Institute, 2012).
The campaign covered roughly 77,000 compounds. About 4,600 (6%) were called active. Roughly 1% stayed inconclusive and do not appear here.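 Rule for the calls: active = mean inhibition above about 93%, with at least 55% of replicates each passing it (limit read from the data, passing the limit was not always enough); inconclusive = only one of those two conditions holds; inactive = neither condition holds.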 Shown is part of a subset that was picked to be rich in actives.

Test: growth inhibition of T. cruzi in host fibroblasts – cell-based, beta-gal Tulahuen parasites, NIH3T3 host, luminescence, primary screen (AID 624255)
Details: T. cruzi beta-gal in NIH3T3, GalScreen luminescence, 90 h; at 8.34 µM; hits give high values

Row | SMILES | inhibition
1 | Cc1ccc(S(=O)(=O)N(C)C[C@@H]2OCCCC[C@@H](C)Oc3ccc(NS(=O)(=O)c4ccccc4)cc3C(=O)N([C@H](C)CO)C[C@@H]2C)cc1 | 55% (inactive)
2 | COc1cccc(S(=O)(=O)N(C)C[C@@H]2Oc3cc(C#CCN(C)C)ccc3S(=O)(=O)N([C@@H](C)CO)C[C@@H]2C)c1 | 91.4% (inactive)
3 | COc1ccc(S(=O)(=O)N(C)C[C@H]2Oc3c(NC(=O)Nc4cccc5ccccc45)cccc3C(=O)N([C@@H](C)CO)C[C@H]2C)cc1 | 128% (active)
4 | CCCNC(=O)N(C)C[C@H]1Oc2ncc(C#Cc3ccncc3)cc2C(=O)N([C@@H](C)CO)C[C@@H]1C | 12.1% (inactive)
5 | COc1ccc(C#Cc2ccc3c(c2)O[C@@H](CN(C)C(=O)Nc2cccc(OC)c2)[C@H](C)CN([C@H](C)CO)S3(=O)=O)cc1 | 73.3% (inactive)
6 | CO[C@@H]1CN(C)C(=O)c2cc(NC(=O)c3ccccc3)ccc2OC[C@H](C)N(C(=O)CN(C)C)C[C@H]1C | -60.5% (inactive)
7 | OC[C@H]1[C@@H](c2ccc(-c3ccccc3F)cc2)[C@@H]2CN(Cc3ccncc3)CCCCN12 | 93.1% (inactive)
8 | O=C(c1cccc(F)c1)N1CCCCN2[C@H](CO)[C@H](c3ccc(-c4ccncc4)cc3)[C@H]2C1 | 99.9% (active)
9 | O=C(NC1CCCC1)[C@H]1[C@H](CO)[C@H]2Cn3c(cccc3=O)[C@H]2N1C(=O)NC1CCCC1 | -32.8% (inactive)
10 | CO[C@@H]1CC[C@@H]2CCOc3ccc(C#N)cc3C(=O)N(C)C[C@@H](OC)[C@@H](C)C(=O)N(C)C[C@H]1O2 | 26.1% (inactive)
11 | O=C([C@@H]1[C@@H](CO)[C@@H]2Cn3c(ccc(-c4ccccc4)c3=O)[C@H]1N2CCC(F)(F)F)N1CCCCC1 | 1.28% (inactive)
12 | CCCN1C[C@H](C)[C@@H](OC)CN(C)C(=O)c2cc(NS(=O)(=O)CC)ccc2OC[C@H]1C | -88% (inactive)
13 | CC=Cc1ccc2n(c1=O)C[C@H]1[C@H](CO)[C@@H](C(=O)NC3CCCC3)N(Cc3ccncc3)[C@@H]21 (mixture of isomers) | -33.3% (inactive)
14 | CO[C@H]1CN(C)C(=O)c2ccc(NC(=O)C3CC3)cc2OC[C@@H](C)N(C(=O)CN2CCOCC2)C[C@H]1C | -43.7% (inactive)
15 | CC(C)c1cn(CC[C@@H]2CC[C@@H](NC(=O)C3CC3)[C@H](CO)O2)nn1 | 10.2% (inactive)
16 | O=C(C[C@H]1CC[C@@H]2[C@H](COC[C@H](O)CN2Cc2ccc(Oc3ccccc3)cc2)O1)N1CCN(c2ccccc2)CC1 | 117% (active)
17 | CC(C)CC#Cc1ccc2c(c1)O[C@H](CN(C)C(=O)c1cccnc1)[C@@H](C)CN([C@H](C)CO)S2(=O)=O | 78.2% (inactive)
18 | C[C@H](CO)N1C[C@H](C)[C@H](CN(C)CC2CC2)OCCCC[C@H](C)Oc2ccc(NC(=O)c3ccncc3)cc2C1=O | 29.6% (inactive)

Row | SMILES | inhibition
19 | COCC#Cc1ccc2c(c1)O[C@@H](CN(C)C(C)=O)[C@H](C)CN([C@H](C)CO)S2(=O)=O | -30.8% (inactive)
20 | C[C@@H]1CCCCO[C@@H](CN(C)S(=O)(=O)c2ccc(F)cc2)[C@@H](C)CN([C@@H](C)CO)C(=O)c2cc(NS(=O)(=O)c3cccs3)ccc2O1 | 10.6% (inactive)
21 | Cc1noc(C)c1S(=O)(=O)N(C)C[C@@H]1OCCCC[C@@H](C)Oc2ccc(NC(=O)c3ccccc3)cc2C(=O)N([C@@H](C)CO)C[C@@H]1C | 14.7% (inactive)
22 | CN1C(=O)c2cc(NC(=O)c3cnccn3)ccc2OC[C@@H]2O[C@H](CC(=O)NC3CCC3)CC[C@@H]21 | 7.25% (inactive)
23 | COc1ccc(CN(C)C[C@H]2OCCCC[C@H](C)Oc3ccc(NC(=O)Nc4ccc5c(c4)OCO5)cc3C(=O)N([C@H](C)CO)C[C@@H]2C)cc1 | 98.7% (active)
24 | COCC(=O)Nc1ccc2c(c1)C(=O)N(C)C[C@H](OC)[C@@H](C)CN(C(=O)Cc1cccnc1)[C@@H](C)CO2 | -9.25% (inactive)
25 | C[C@H](O)C#Cc1ccc2c(c1)O[C@H](CN(C)Cc1cccnc1)[C@@H](C)CN([C@H](C)CO)S2(=O)=O | 34.8% (inactive)
26 | C[C@@H](O)C#Cc1ccc([C@H]2[C@H]3CN(C(=O)c4ccc5c(c4)OCO5)CCCCN3[C@H]2CO)cc1 | 26% (inactive)
27 | C[C@@H](NC(=O)C[C@H]1C[C@H]2c3cc(NC(=O)C4CCOCC4)ccc3O[C@H]2[C@@H](CO)O1)c1ccccc1 | -16.2% (inactive)
28 | N#Cc1cccc(-c2ccc([C@H]3[C@H](CO)N4CCCCN(C(=O)Nc5cccc(F)c5)C[C@@H]34)cc2)c1 | 105% (active)
29 | COc1cccc(S(=O)(=O)N[C@@H]2CC[C@H](CCNC(=O)Cc3ccncc3)O[C@@H]2CO)c1 | -52.5% (inactive)
30 | COc1ccc(S(=O)(=O)Nc2ccc3c(c2)CC(=O)N([C@@H](C)CO)C[C@@H](C)[C@H](CN(C)S(=O)(=O)c2ccccc2)O3)cc1 | 0.553% (inactive)
31 | O=C(CCN1CCCCC1)NCC[C@H]1CC[C@@H](NC(=O)C2CCOCC2)[C@H](CO)O1 | 26.2% (inactive)
32 | COc1cccc(CNC(=O)c2cc3c(c(-c4cccc(-c5ccc(C#N)cc5)c4)n2)[C@@H](CCO)N([S@](=O)C(C)(C)C)C3)c1 | 84.2% (inactive)
33 | CO[C@H]1CN(C)C(=O)c2ccc(NS(C)(=O)=O)cc2OC[C@@H](C)N(C(=O)c2ccc3c(c2)OCO3)C[C@@H]1C | 22.5% (inactive)
34 | CC(C)CC#Cc1cnc2c(c1)C(=O)N([C@H](C)CO)C[C@H](C)[C@H](CN(C)CC1CCOCC1)O2 | 60.8% (inactive)
35 | O=S(=O)(Cc1ccccc1)N1CCCCN2[C@@H](CO)[C@H](c3ccc(-c4ccccc4)cc3)[C@@H]2C1 | 110% (active)
